The entries come from a sample that favours hits as a whole.
DUX4 inh – blocks DUX4-driven transcriptional activation; 293T-iDUX4 ZSCAN4-Gaussia luciferase reporter, 24 h; active compounds read low; activity change, negative = inhibition, % (no concentration beside the values); 0.8% of 37,000 active;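 active = mean inhibition of at least 10% in the main channel, exceeding the control channel by a set limit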
Numbers stand for hits; n = inactive; ! = not confirmed by another sample.

SMILES	DUX4 inh
Cc1noc(C)c1NC(=O)N(C)C[C@H]1OCCCC[C@H](C)Oc2ccc(NS(=O)(=O)c3cn(C)cn3)cc2C(=O)N([C@H](C)CO)C[C@@H]1C	n
COc1ccc2c3c(n(C)c2c1)[C@@H](CO)N(CC1CC1)CC31CCN(C(=O)CC2CC2)CC1	n
COc1ccc2c3c([nH]c2c1)[C@@H](CO)N(C)CC31CN(C(=O)c2ccccn2)C1	n
COCCNC(=O)C[C@H]1CC[C@@H]2[C@@H](COc3ccc(NC(=O)Cc4ccccc4)cc3C(=O)N2C)O1	n
COc1ccccc1-c1ccc(C2[C@@H]3CN(Cc4cccc(F)c4)C[C@H]2N3)cc1 (stereo partly specified)	-48.4
OC[C@@H]1[C@@H](c2ccc(C#CC3(O)CCCC3)cc2)[C@H]2CN(Cc3ccncc3)CCCCN12	n
N#Cc1ccc(-c2ccc(C3[C@@H]4CN(C(=O)Nc5ccc(C(F)(F)F)cc5)C[C@H]3N4)cc2)cc1 (stereo partly specified)	-49!
CCCC#Cc1ccc([C@H]2[C@H]3CN(C(=O)Nc4ccccc4)CC(=O)N3[C@H]2CO)cc1	n
COc1ccc(C#Cc2cnc3c(c2)C(=O)N([C@H](C)CO)C[C@@H](C)[C@@H](CN(C)CC2CC2)O3)cc1	n
C[C@H](CO)N1C[C@H](C)[C@@H](CN(C)Cc2ccc(C(=O)Nc3ccccc3N)cc2)OCc2cnnn2CCCC1=O	-20.1
CCCC(=O)Nc1ccc2c(c1)C(=O)N(C)C[C@@H](OC)[C@H](C)CN(C(=O)C1CCCC1)[C@@H](C)CO2	n
O=C(C[C@H]1C[C@H]2c3cc(NC(=O)Cc4ccncc4)ccc3O[C@H]2[C@H](CO)O1)NCc1ccc(-c2ccccc2)cc1	-68.4
C[C@H]1C/C=C\C[C@@H](c2ccc3c(c2)OCO3)NC(=O)[C@H](c2ccccc2)CC(=O)N1	n
COc1ccc2c3c(n(C)c2c1)[C@@H](CO)N(C)CC31CCN(CC2CC2)CC1	n
O=C(c1ccc2c(c1)OCO2)N1CC2(C1)[C@H](c1ccccc1)[C@@H](CO)N2C(=O)C1CCC1	n
Cc1cccc(-c2ccc(C3[C@H]4CNC[C@@H]3N4Cc3cccc(F)c3)cc2)c1 (stereo partly specified)	n
COc1ccc2c3c(n(C)c2c1)[C@@H](CO)N(C(=O)c1ccccc1)CC31CCN(CC2CC2)CC1	n
Cc1noc(C)c1S(=O)(=O)N(C)C[C@H]1Oc2ccc(NC(=O)Nc3ccc4c(c3)OCO4)cc2C(=O)N([C@H](C)CO)C[C@@H]1C	n
COc1ccc2c3c([nH]c2c1)[C@@H](CO)N(Cc1ccccn1)CC31CN(C(C)=O)C1	n
COc1ccccc1-c1ccc(C2[C@H]3CNC[C@@H]2N3Cc2ccc(F)cc2)cc1 (stereo partly specified)	n
C[C@@H]1CN([C@@H](C)CO)C(=O)CCCn2nncc2CO[C@H]1CN(C)Cc1ccccc1O	n
CC(C)NC(=O)Nc1ccc2c(c1)C(=O)N([C@H](C)CO)C[C@@H](C)[C@H](CN(C)S(=O)(=O)c1ccc(F)cc1)OCCCC[C@@H](C)O2	n
COc1ccc2c3c(n(C)c2c1)[C@H](CO)N(CC1CC1)CC31CN(C(=O)NC2CCCC2)C1	n
COc1ccccc1CNC(=O)C[C@H]1C[C@H]2c3cc(NC(=O)CN(C)C)ccc3O[C@H]2[C@H](CO)O1	n
O=C(Nc1cccc(F)c1)N1C[C@@H]2N[C@H](C1)C2c1ccc(-c2ccc(F)cc2)cc1 (stereo partly specified)	n
SMILES	DUX4 inh
CCCC(=O)N1CC2(CN(C(C)=O)C2)c2c(n(C)c3cc(OC)ccc23)[C@H]1CO	n
CN(C)C(=O)c1ccc(-c2ccc([C@@H]3[C@H](CO)N4CCCCN(CCC(F)(F)F)C[C@@H]34)cc2)cc1	n
O=C(C[C@@H]1C[C@H]2c3cc(NC(=O)CC4CC4)ccc3O[C@H]2[C@H](CO)O1)NCc1cc(F)ccc1F	n
COC(=O)[C@@H]1[C@@H](CO)[C@@H]2Cn3c(cccc3=O)[C@@H]2N1C(=O)C1CC1	n
CN1C(=O)c2cc(NC(=O)c3cccc(C(F)(F)F)c3)ccc2OC[C@H]2O[C@@H](CC(=O)O)CC[C@H]21	n
C[C@H]1C/C=C\C[C@H](c2ccc3c(c2)OCO3)NC(=O)[C@H](c2ccccc2)CC(=O)N1	n
CCCC#Cc1ccc([C@H]2[C@H]3CN(Cc4ccncc4)CCCCN3[C@H]2CO)cc1	n
O=C1[C@H](Cc2ccc(C(F)(F)F)cc2)CCn2cc(nn2)COC[C@@H]2CCCCN12	n
CNC(=O)C[C@H]1CC[C@H]2[C@H](COc3ccc(NC(=O)Nc4ccc(Cl)cc4)cc3C(=O)N2C)O1	n
COc1ccc2c3c(n(C)c2c1)[C@@H](CO)N(C)CC31CN(C(=O)c2ccccc2F)C1	-35
O=C(Cc1ccncc1)N1C[C@@H]2N[C@H](C1)C2c1ccc(-c2ccccc2)cc1 (stereo partly specified)	n

Compound activity from PubChem BioAssay.
